Most compounds without a hit are left out; they make up all but 14% or so of the library.
CRE Fsk mod: alters forskolin-stimulated CRE reporter signaling in CHO cells; Potency, µM (doses to about 38.2 µM), actives largely listed as activators; CHO CRE-bla reporter (cAMP response element driving beta-lactamase), forskolin EC10, beta-lactamase ratio; actives 2.5% (n = 71,000); active means well fitted activation curve with a large enough effect in the signal ratio, with a control signal flat, not every such curve was filed as active; inconclusive means small, poorly fitted or top-dose-only effect, or effect the other way, or a change in a side signal; the % refers to the signal ratio
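Beta-lactamase reporter under a cAMP responsive element in CHO cells; compounds tested in titration series against EC10 NKH 477, 3 h at 37 °C. Read-out: CCF4 FRET ratio 460nm/530nm (excitation 405nm) giving %Activity, fitted to AC50.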
A350 autofl: compounds fluorescent in Alexa 350 spectral region; Compound autofluorescence, 340/450 nm, Alexa 350 dye-equivalents; hits give high values; max dye-equivalent concentration, M; actives 11% (n = 59,000); in the data active means max dye-equivalent concentration above about 10 nM; inconclusive means mostly about 1.1 nM to 9.6 nM
AID923: qHTS Assay for Allosteric/Competitive Inhibitors of Caspase-1: Spectroscopic Profiling in AFC Spectral Region. compound fluorescence, AFC spectral region (405/520 nm). Potency, µM (highest dose often 57.5 µM), usual class: activators. actives 1.1% (n = 75,000). AID 923, 2007
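Baseline compound fluorescence (AFC region, 405 nm ex/520 nm em) taken from the intercept of kinetic reads with 50 nM caspase-1 and 5 uM Ac-WEHD-AFC; normalized to an on-plate AFC standard curve; compounds titrated up to 57 uM.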
4-MU autofl: compound fluoresces in the 4-MU spectral region; compound autofluorescence, 340/450 nm, 4-MU equivalents; hits give high values; max dye-equivalent concentration, M; actives 11% (n = 59,000); in the data active means max dye-equivalent concentration above about 10 nM; inconclusive means mostly about 1.1 nM to 9.6 nM
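Compounds in 100 mM Tris, pH 8.0, sat 15 min at room temperature before fluorescence was read at 340 nm excitation/450 nm emission; a per-plate six-point 4-MU standard curve converted signals to dye-equivalent concentration at each compound concentration.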
HSD17B inh: HSD17B dehydrogenase inhibition | recombinant HSD17B10, NADH fluorescence kinetic | AID 893 | Q99714 | actives 7.6% (n = 75,000) | Potency, µM (titrated, usually from 57.1 µM), most hits filed as inhibitors;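 further: the protocol describes HADH2 (HSD17B10) and not the HSD17B4 of the title; nearly all actives have a fitted effect of over 70% in size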
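Activity followed as NADH fluorescence increase (ex 360, em 450 nm) every 30 seconds for 4 min, using final 90 uM beta-hydroxybutyryl CoA and 1 mM NAD+. Recombinant His-tagged enzyme, 20 nM, pH 9.0 Tris buffer, 15 min compound preincubation.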
HADH2 inhib: HADH2 (human) dehydrogenase inhibition | recombinant HADH2, NADH fluorescence, beta-hydroxybutyryl-CoA | Q99714 | Potency, µM (series often up to 57.1 µM), most hits filed as inhibitors | actives 3.4% (n = 73,000); further: nearly all actives have a fitted effect of over 60% in size
Target sequence (Q99714 whole entry, looked up, one chain of several): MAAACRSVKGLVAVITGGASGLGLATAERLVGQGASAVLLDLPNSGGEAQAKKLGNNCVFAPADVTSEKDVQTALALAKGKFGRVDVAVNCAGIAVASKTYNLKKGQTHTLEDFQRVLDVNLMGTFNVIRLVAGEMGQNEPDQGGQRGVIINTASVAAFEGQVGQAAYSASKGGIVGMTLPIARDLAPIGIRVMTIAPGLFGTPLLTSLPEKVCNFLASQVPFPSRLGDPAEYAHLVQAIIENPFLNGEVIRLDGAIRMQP
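E. coli-expressed His-tagged HADH2 tested at 20 nM in alkaline Tris buffer (pH 9.0); oxidation of 90 uM beta-hydroxybutyryl-CoA with 1 mM NAD+ tracked fluorimetrically for 4 min.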
A number is an active result; i = inactive; ? = inconclusive; nt = not tested or not shown; [ ] = dose if it differs, or a comment. Unless noted, the call rests on the fitted dose curve; in most records, active means well fitted curve in the direction sought with a large enough effect; inconclusive means small, poorly fitted or top-dose-only effect, or another doubt; inactive means no such curve, though single readings can be large; an effect the other way counts as inactive or inconclusive.

SMILES | CRE Fsk mod | A350 autofl | AID923 | 4-MU autofl | HSD17B inh | HADH2 inhib
Clc1ccccc1-c1nc(NC2CCNCC2)c2ccccc2n1 | i | i | i | i | i | i
O=C(NCc1ccco1)c1sc(=S)n2c1[nH]c(=O)c1ccccc12 | ? | i | i | i | 25µM | 16µM
CCC(Sc1nc2c(cnn2-c2ccc(Cl)cc2)c(=O)[nH]1)C(=O)OC (stereo not drawn) | 3.2µM | nt | i | nt | i | i
COc1cc(Nc2nc(SCC#N)nc3ccccc23)cc(OC)c1OC | ? | i | i | i | i | i
Cc1ccc2[nH]c(=O)c(CN(Cc3cccnc3)C(=O)c3ccncc3)cc2c1 | i | 2.4e-08M | i | 1.9e-08M | ? | i
CC(C)n1c(SCC(N)=O)nc2c1c(=O)[nH]c(=O)n2C | i | i | i | i | i | ?
Cc1ccc(SCN2CCCCC2)cc1 (tested in a mixture with another compound) | i[7.6 µM] | ? | i[11.5 µM] | ? | i[11.4 µM] | i[11.4 µM]
COCCOC(=O)C1=C(N)OC2=C(C(=O)CCC2)C1c1cccnc1 (stereo not drawn) | i | 1.4e-08M | i | 1.3e-08M | i | i
COc1cccc(C2CC(=O)NC3=C2C(=O)CCC3)c1 (stereo not drawn) | i | ? | i | ? | i | i
CC(=O)OCC1OC(C#Cc2ccc(C(C)(C)C)cc2)C=CC1OC(C)=O (stereo not drawn) | nt | nt | i[11.5 µM] | nt | i[11.4 µM] | i[11.4 µM]
COCCNc1ccnc(-c2ccccc2C(F)(F)F)n1 | i | i | i | i | i | i
CCc1cc2c(=O)c(Oc3ccccc3)c(C)oc2cc1O | i | nt | i | nt | 31.6µM | 25.1µM
CC(=O)Nc1cc(-c2nn(CC(=O)N3CCCCC3)c(=O)c3ccccc23)ccc1N1CCOCC1 | ? | i | i | i | i | i
CCc1cc2c(=O)c(-c3nc4ccccc4n3C)c(COCC(=O)O)oc2cc1O | nt | nt | i | nt | i | i
Cc1cc(C)cc(OCC(=O)Nc2ccc(N3CCCC3)cc2)c1 | nt | nt | i | nt | i | i
CCOC(=O)c1cccc(S(=O)(=O)N(CCO)Cc2cc3cc(OC)c(OC)cc3[nH]c2=O)c1 | i | 1.56e-08M | i | 1.55e-08M | i | i
O=C(OCc1cccs1)c1ccccc1NS(=O)(=O)c1ccc2c(c1)OCCO2 | i | i | i | i | 31.6µM | i
CCOC(=O)Cn1cc(C(=O)c2ccco2)c2ccccc21 | i | ? | i | i | i | i
COc1ccccc1/C=c1\sc2nc(-c3ccco3)nn2c1=O | i | 2.3e-08M | i | 1.9e-08M | 25µM | ?
CCN(Cc1cc2ccc(C)cc2[nH]c1=O)C(=O)c1cccnc1 | i | ? | i | ? | ? | i
CCN1C(=O)[C@H]2[C@H]3[C@H](O)[C@H](O)C/C(=N/OC/C=C(\C)CCC=C(C)C)[C@@H]3CC[C@@H]2C1=O | nt | nt | i[11.5 µM] | nt | i[11.4 µM] | i[11.4 µM]
COCCCNC(=O)CSC1=Nc2ccccc2C2=NC(Cc3c[nH]c4ccccc34)C(=O)N12 (stereo not drawn) | ? | i | i | i | i | i
O=C(O)Cn1cc(C(=O)c2ccco2)c2ccccc21 | i | ? | i | ? | i | i
CCOC(=O)CSC1=Nc2ccccc2C2=NC(CC(=O)NCc3ccccc3)C(=O)N12 (stereo not drawn) | i | 2.9e-07M | i | 3.6e-07M | 25µM | 25µM
COc1cccc(C(=O)CSc2nnc(-c3cc(OC)c(OC)c(OC)c3)o2)c1 | ? | i | i | i | i | i
Fc1cccc2sc(Nc3nnc(-c4ccco4)o3)nc12 | i | 3.9e-08M | i | 1.4e-08M | 25µM | ?
COc1c(C)cccc1C(=O)Nc1ccc(N2CCN(S(C)(=O)=O)CC2)cc1 | i | 2.6e-08M | i | 2.7e-08M | ? | i
